Measurements as given in PubChem BioAssay (NCATS).
Results filed as inconclusive are left out. Active and inactive are the calls of the source. Calls come from the whole dose curve; as a rule, active = well fitted inhibition curve with a large enough effect; inconclusive = small, poorly fitted or top-dose-only effect; inactive = flat fitted curve, though single readings scatter. Peptide text beside a SMILES is read from it.

What follows are molecules tested on CP194 (assay: qHTS profiling for inhibitors of Plasmodium falciparum proliferation (AID 504749; note: nearly all actives have a fitted effect of over 60% in size)). Settings: P. falciparum in erythrocytes, SYBR Green DNA, 72 h; series mostly up to 12.8 µM.
Procedure, shortened: (§1)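 Infected RBCs, 0.3% parasitemia/2.5% Hct final; cpd 72 h, 37 C, 5% CO2; lysis buffer with saponin/triton/SYBR Green I, o/n RT dark; FI 485/535; norm. to artemisinin (0.29 uM) and DMSO.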
Potency is the fitted concentration of half-maximal effect.

Potency, active:
NC(C(=O)O)[C@@H]1CC(Cl)=NO1 (stereo not given in full) 3.38 µM
COC1C=CO[C@@]2(C)Oc3c(C)c(O)c4c(O)c(c5c(nc6cc(C)ccn65)c4c3C2=O)NC(=O)/C(C)=C\C=CC(C)C(O)[C@@H](C)C(O)C(C)[C@@H](OC(C)=O)C1C (stereo not given in full) 12 µM
COC1C=CO[C@@]2(C)Oc3c(C)c(O)c4c(O)c(c(C=NN5CCN(C)CC5)c(O)c4c3C2=O)NC(=O)/C(C)=C\C=CC(C)C(O)[C@@H](C)C(O)C(C)[C@H](OC(C)=O)C1C (stereo not given in full) 4.78 µM
COc1cc(C2c3cc4c(cc3C(O[C@@H]3OC5COC(c6cccs6)OC5C(O)C3O)C3COC(=O)C23)OCO4)cc(OC)c1O (stereo not given in full) 1.69 µM

Potency, inactive:
CN(C)CCCOC1C(C(O)CO)OC2OC(C)(C)O[C@@H]21 (stereo not given in full)
CCC(C)C(=O)OC1CCC=C2C=CC(C)C(CCC3CC(O)CC(=O)O3)[C@@H]21 (stereo not given in full)
CC(=O)OC1CCC2C3CCc4cc(O)ccc4C3CCC12C (stereo not given)
CC[C@@]12CCCN3CCc4c(n(c5ccccc45)[C@](O)(C(=O)OC)C1)C32 (stereo not given in full)
CN1CC(=O)N=C1N
OCC1OC([S-])[C@H](O)C(O)C1O.[Au+] (stereo not given in full)
CC(C)C1CCC(C(=O)NC(Cc2ccccc2)C(=O)O)CC1 (stereo not given)
CCC(CCC(C)C1CCC2C3CC=C4CC(O)CC[C@@]4(C)C3CC[C@@]12C)C(C)C (stereo not given in full)
C[C@]12CCC(=O)C=C1CCC1C2C(=O)C[C@]2(C)C1CC[C@]2(O)C(=O)CO (stereo not given in full)
OCC1O[C@H](OC2C(CO)O[C@@](O)(CO)C2O)C(O)C(O)C1O (stereo not given in full)
CC1(C)OC2CO[C@]3(COS(N)(=O)=O)OC(C)(C)OC3C2O1 (stereo not given in full)
CC1(C)OC2CC(=O)OC[C@@]23C1CC(=O)[C@]1(C)C3CC[C@@]2(C)C(c3ccoc3)OC(=O)C3O[C@@]321 (stereo not given in full)
CCOC(=O)C1=CC(OC(CC)CC)C(NC(C)=O)C(N)C1 (stereo not given)
COC(=O)C(Cc1ccccc1)NC(=O)C(N)CC(=O)O (stereo not drawn) (H-Asp-Phe-OMe; configuration not given here)
C[C@]12C=CC(=O)C=C1CCC1C2C(O)C[C@]2(C)C1CC[C@]2(O)C(=O)CO (stereo not given in full)
CC1(C)S[C@H]2C(NC(=O)[C@@H](N)c3ccc(O)cc3)C(=O)N2[C@@H]1C(=O)O (stereo not given in full)
CC(C)=CCC[C@](C)(O)C1CC=C(C)CC1 (stereo not given in full)
C[C@]1(c2ccccc2)OC(C(=O)O)=CC1=O
CC(=O)N[C@H](CC(C)C)C(=O)O
COc1ccc2cc(C(C)CO)ccc2c1 (stereo not given)
CC1CCC(C(C)C)C(=O)C1 (stereo not given)
CNC1CC(N)[C@H](O)[C@@H](O[C@@H]2OC(CO)C3OC4(OC(C(N)CO)C(O)C(O)C4O)O[C@@H]3[C@H]2O)C1O (stereo not given in full)
CCCC(=O)O[C@]1(C(=O)CO)CCC2[C@@H]3CCC4=CC(=O)CC[C@]4(C)C3C(O)C[C@]21C (stereo not given in full)
CC(=O)[C@]1(O)CCC2C3C=C(Cl)C4=CC(=O)C5CC5[C@@]4(C)C3CC[C@]21C (stereo not given in full)
CC(=O)N[C@@H]1C(O)OC(CO)C(O)C1O (stereo not given in full)
C/C1=C2N=C(/C=C3N=C(/C(C)=C4\[N-]C(C)(C5N=C1C(C)(CCC(=O)NCC(C)OP(=O)([O-])O[C@H]1C(O)C(n6cnc7cc(C)c(C)cc76)O[C@@H]1CO)C5CC(N)=O)C(C)(CC(N)=O)C4CCC(N)=O)C(C)(CC(N)=O)C\3CCC(N)=O)C(C)(C)C/2CCC(N)=O.[CH2-]C1OC(n2cnc3c(N)ncnc32)C(O)C1O.[Co] (stereo not given in full)
O=C1OC(CO)C(O)C(O)C1O (stereo not given)
CNC1C(OC2C(O[C@@H]3C(O)C(O)[C@@H](N=C(N)N)C(O)C3N=C(N)N)OC(C)[C@@]2(O)CO)OC(CO)C(O)C1O (stereo not given in full)
Nc1nc2ncc(CNc3ccc(C(=O)NC(CCC(=O)O)C(=O)O)cc3)nc2c(=O)[nH]1 (stereo not given)

What follows are molecules tested on CP201 in the same assay as above. Settings: P. falciparum in erythrocytes, SYBR Green DNA, 72 h; series mostly up to 12.8 µM.
Procedure, shortened: as §1

Potency, inactive:
CN(C)CCCOC1C(C(O)CO)OC2OC(C)(C)O[C@@H]21 (stereo not given in full)
CCC(C)C(=O)OC1CCC=C2C=CC(C)C(CCC3CC(O)CC(=O)O3)[C@@H]21 (stereo not given in full)
CC(=O)OC1CCC2C3CCc4cc(O)ccc4C3CCC12C (stereo not given)
CC[C@@]12CCCN3CCc4c(n(c5ccccc45)[C@](O)(C(=O)OC)C1)C32 (stereo not given in full)
CN1CC(=O)N=C1N
OCC1OC([S-])[C@H](O)C(O)C1O.[Au+] (stereo not given in full)
CC(C)C1CCC(C(=O)NC(Cc2ccccc2)C(=O)O)CC1 (stereo not given)
CCC(CCC(C)C1CCC2C3CC=C4CC(O)CC[C@@]4(C)C3CC[C@@]12C)C(C)C (stereo not given in full)
C[C@]12CCC(=O)C=C1CCC1C2C(=O)C[C@]2(C)C1CC[C@]2(O)C(=O)CO (stereo not given in full)
OCC1O[C@H](OC2C(CO)O[C@@](O)(CO)C2O)C(O)C(O)C1O (stereo not given in full)
CC1(C)OC2CO[C@]3(COS(N)(=O)=O)OC(C)(C)OC3C2O1 (stereo not given in full)
CC1(C)OC2CC(=O)OC[C@@]23C1CC(=O)[C@]1(C)C3CC[C@@]2(C)C(c3ccoc3)OC(=O)C3O[C@@]321 (stereo not given in full)
CCOC(=O)C1=CC(OC(CC)CC)C(NC(C)=O)C(N)C1 (stereo not given)
COC(=O)C(Cc1ccccc1)NC(=O)C(N)CC(=O)O (stereo not drawn) (H-Asp-Phe-OMe; configuration not given here)
C[C@]12C=CC(=O)C=C1CCC1C2C(O)C[C@]2(C)C1CC[C@]2(O)C(=O)CO (stereo not given in full)
CC1(C)S[C@H]2C(NC(=O)[C@@H](N)c3ccc(O)cc3)C(=O)N2[C@@H]1C(=O)O (stereo not given in full)
CC(C)=CCC[C@](C)(O)C1CC=C(C)CC1 (stereo not given in full)
C[C@]1(c2ccccc2)OC(C(=O)O)=CC1=O
CC(=O)N[C@H](CC(C)C)C(=O)O
COc1ccc2cc(C(C)CO)ccc2c1 (stereo not given)
CC1CCC(C(C)C)C(=O)C1 (stereo not given)
CNC1CC(N)[C@H](O)[C@@H](O[C@@H]2OC(CO)C3OC4(OC(C(N)CO)C(O)C(O)C4O)O[C@@H]3[C@H]2O)C1O (stereo not given in full)
CCCC(=O)O[C@]1(C(=O)CO)CCC2[C@@H]3CCC4=CC(=O)CC[C@]4(C)C3C(O)C[C@]21C (stereo not given in full)
CC(=O)[C@]1(O)CCC2C3C=C(Cl)C4=CC(=O)C5CC5[C@@]4(C)C3CC[C@]21C (stereo not given in full)
CC(=O)N[C@@H]1C(O)OC(CO)C(O)C1O (stereo not given in full)
C/C1=C2N=C(/C=C3N=C(/C(C)=C4\[N-]C(C)(C5N=C1C(C)(CCC(=O)NCC(C)OP(=O)([O-])O[C@H]1C(O)C(n6cnc7cc(C)c(C)cc76)O[C@@H]1CO)C5CC(N)=O)C(C)(CC(N)=O)C4CCC(N)=O)C(C)(CC(N)=O)C\3CCC(N)=O)C(C)(C)C/2CCC(N)=O.[CH2-]C1OC(n2cnc3c(N)ncnc32)C(O)C1O.[Co] (stereo not given in full)
O=C1OC(CO)C(O)C(O)C1O (stereo not given)
CNC1C(OC2C(O[C@@H]3C(O)C(O)[C@@H](N=C(N)N)C(O)C3N=C(N)N)OC(C)[C@@]2(O)CO)OC(CO)C(O)C1O (stereo not given in full)
Nc1nc2ncc(CNc3ccc(C(=O)NC(CCC(=O)O)C(=O)O)cc3)nc2c(=O)[nH]1 (stereo not given)

Potency, active:
NC(C(=O)O)[C@@H]1CC(Cl)=NO1 (stereo not given in full) 3.01 µM
COC1C=CO[C@@]2(C)Oc3c(C)c(O)c4c(O)c(c(C=NN5CCN(C)CC5)c(O)c4c3C2=O)NC(=O)/C(C)=C\C=CC(C)C(O)[C@@H](C)C(O)C(C)[C@H](OC(C)=O)C1C (stereo not given in full) 5.36 µM
COc1cc(C2c3cc4c(cc3C(O[C@@H]3OC5COC(c6cccs6)OC5C(O)C3O)C3COC(=O)C23)OCO4)cc(OC)c1O (stereo not given in full) 4.78 µM
